The source made the active and inactive calls. Cut-off read from the data, not from the text of the source, unless noted: active = inhibition above about 80%; inactive = the rest.
Experiments:
[1] = LFS_MB_P medulloblastoma growth inhibition, cell-based, chromothripsis tumors, cisplatin or BGB combos (AID 1671449); details: LFS_MB_P medulloblastoma cells;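 note: cells exposed for 96 hours; 0% = vehicle DMSO and 100% = killing by high DMSO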
[2] = HDN33 neuroblastoma growth inhibition, cell-based, chromothripsis tumors, cisplatin or BGB combos (AID 1671450); details: HDN33 neuroblastoma cells, stronger effect = higher value;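 note: cells exposed to compound for four days; 0% = vehicle DMSO and 100% = cell killing by high DMSO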
[3] = ICB984 medulloblastoma cell growth inhibition, synergistic combos for chromothripsis tumors, cisplatin or BGB combos (AID 1671451; call rule not given here;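 note: cells exposed for 96 hours before readout; 0% = vehicle DMSO and 100% = killing by high DMSO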); details: ICB984 medulloblastoma cells, drug combinations, stronger effect = higher value
[4] = LFS_MB_1R medulloblastoma cell growth inhibition, synergistic combos for chromothripsis tumors, cisplatin or BGB combos (AID 1671452); details: LFS_MB_1R medulloblastoma cells, stronger effect = higher value;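 note: cells exposed for 96 hours before readout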
[5] = HTB85 osteosarcoma cell growth inhibition, synergistic combos for chromothripsis tumors, BGB or cisplatin IC20 combos (AID 1671453); details: HTB85 osteosarcoma cells, drug combinations, stronger effect = higher value;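 note: cells exposed for 96 hours before readout; 0% = vehicle DMSO and 100% = high DMSO killing control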
[6] = CRL2098 osteosarcoma cell growth inhibition, synergistic combos for chromothripsis tumors, BGB or cisplatin IC20 combos (AID 1671454); details: CRL2098 osteosarcoma cells, drug combinations, stronger effect = higher value;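 note: cells exposed for 96 h before readout; 0% = vehicle DMSO and 100% = killing by high DMSO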
[7] = HD-MB03 medulloblastoma cell growth inhibition, synergistic combos for chromothripsis tumors, BGB or cisplatin IC20 combos (AID 1671455; in the data active = inhibition above about 83%;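 note: 0% = vehicle DMSO and 100% = high DMSO as cytotoxic control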); details: HD-MB03 medulloblastoma cells, stronger effect = higher value
[8] = UWB1.289 ovarian carcinoma cell growth inhibition, synergistic combos for chromothripsis tumors, BGB or cisplatin combos (AID 1671456); details: UWB1.289 ovarian carcinoma cells, stronger effect = higher value;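 note: cells exposed to compound for four days; 0% = vehicle DMSO and 100% = killing by high DMSO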
[9] = LFS_MB_2R medulloblastoma cell growth inhibition, synergistic combos for chromothripsis tumors, cisplatin combos (AID 1671457); details: LFS_MB_2R medulloblastoma cells, stronger effect = higher value;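 note: cells exposed to compound for four days before readout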
[10] = MDA-MB-436 breast carcinoma cell growth inhibition, synergistic combos for chromothripsis tumors, BGB or cisplatin combos (AID 1671458; call rule not given here;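 note: cells exposed for 96 hours; 0% = vehicle DMSO and 100% = killing by high DMSO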); details: MDA-MB-436 breast carcinoma growth inhibition, drug combinations, stronger effect = higher value
[11] = UWB1.289_BRCA1 ovarian cancer growth, cell-based, BGB or cisplatin combinations (AID 1671459); details: UWB1.289 BRCA1 ovarian carcinoma, drug combinations, stronger effect = higher value
[12] = human astrocyte viability loss, single and combined drugs, cytotoxicity control for chromothriptic childhood tumor combination screen, cell-based, BGB or cisplatin IC20 combos (AID 1671460); details: Human astrocytes, drug combinations, stronger effect = higher value;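 note: cells exposed to compounds for 96 hours before viability readout; 0% = vehicle and 100% = killing control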
[13] = growth inhibition of BT084 medulloblastoma cells, cell-based, ICGC_MB145, cisplatin and BGB IC40 combos (AID 1671461); details: drug combinations, stronger effect = higher value;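 note: cells exposed to drugs for 96 hours; 0% = vehicle DMSO and 100% = high DMSO full killing control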
[14] = growth inhibition of RCMB18 medulloblastoma cells, cell-based, cisplatin and BGB IC40 combos (AID 1671462); details: stronger effect = higher value;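 note: cells exposed to compound for four days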
[15] = growth inhibition of CRL1545 osteosarcoma cells, cell-based, cisplatin and BGB IC20 combos (AID 1671464); details: stronger effect = higher value;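 note: cells exposed to compound for 96 hours before readout; 0% = vehicle DMSO and 100% = high DMSO killing control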
[16] = circadian clock period modulators, cell-based, LOPAC library, luminescence reporter (AID 2774; call rule not given here;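 note: values are relative to mean of DMSO wells on each plate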); details: circadian reporter cells, at 7 µM, actives lie on both sides
[17] = viability rescue of complex I mutant cybrids, primary screen, cell-based, galactose medium, ATP luminescence (AID 1645843;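 active = z-score of at least 1.8 in each of two replicates, scored against plate mean and spread of sample wells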;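 note: positive z means more ATP and so rescue of galactose-driven cybrid death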); details: complex I mutant cybrid cells, 72 h, stronger effect = higher value
[18] = measured here: combination with BGB IC40, at 0.05 µM
[19] = measured here: with BGB IC20 combination, at 0.5 µM
[20] = measured here: with cisplatin IC20 combination, at 0.5 µM
[21] = measured here: combination with cisplatin, at 0.5 µM
[22] = measured here: combination with cisplatin, at 5 µM

Compound: O=P(O)(NCCCl)NCCCl
- inhibition ([1]; at 0.5 µM, stronger effect = higher value): -22.2% (inactive)
- inhibition ([1]; measured here: combination with BGB IC20, at 0.005 µM): -18.1%
- inhibition ([1]; measured here: combination with BGB IC40, at 0.005 µM): -19.6%
- inhibition [1, 18]: -1.01%
- inhibition ([1]; measured here: combination with cisplatin, at 0.5 µM, stronger effect = higher value): -31.9%
- inhibition ([1]; measured here: combination with cisplatin, at 5 µM, stronger effect = higher value): -32.1%
- inhibition ([2]; BGB combo, at 5 µM): -3.04%
- inhibition ([2]; at 0.5 µM): -31.2% (inactive)
- inhibition ([2]; cisplatin combo, at 5 µM): -23.7%
- inhibition [2, 19]: -28%
- inhibition [2, 20]: -30.2%
- inhibition ([2]; single agent, at 5 µM): -43.4%
- inhibition ([3]; BGB IC20 combo, at 0.005 µM): -17.4%
- inhibition ([3]; BGB IC40 combo, at 0.005 µM): -58.7%
- inhibition ([3]; BGB IC40 combo, at 0.05 µM): -40.4%
- inhibition ([3]; at 0.5 µM): -24.2% (inactive)
- inhibition ([3]; cisplatin combo, at 0.05 µM): -45.9%
- inhibition ([3]; cisplatin combo, at 0.5 µM): -25.8%
- inhibition ([3]; cisplatin combo, at 5 µM): -10.7%
- inhibition ([3]; measured here: 5 uM single agent, at 5 µM): 3.71%
- inhibition ([4]; at 0.5 µM): -40.6% (inactive)
- inhibition [4, 18]: -43.7%
- inhibition [4, 21]: -71.6%
- inhibition [4, 22]: -97.5%
- inhibition ([5]; at 0.5 µM): -29.6% (inactive)
- inhibition ([5]; measured here: with BGB IC20, at 0.5 µM): -31.2%
- inhibition ([5]; measured here: with BGB IC20, at 5 µM): 0.766%
- inhibition ([5]; measured here: with cisplatin IC20, at 0.5 µM): -42.4%
- inhibition ([5]; measured here: with cisplatin IC20, at 5 µM): 5.56%
- inhibition ([5]; single agent, at 5 µM): -6.89%
- inhibition ([6]; at 0.5 µM): -58.4% (inactive)
- inhibition ([6]; measured here: combination with BGB at IC20, at 0.5 µM): -43.5%
- inhibition ([6]; measured here: combination with cisplatin at IC20, at 0.5 µM): -12.2%
- inhibition ([7]; at 0.5 µM): -20.7% (inactive)
- inhibition ([7]; measured here: combo with BGB at IC20, at 0.5 µM): -26.7%
- inhibition ([7]; measured here: combo with cisplatin at IC20, at 0.5 µM): -18.9%
- inhibition ([8]; at 0.5 µM): -15.1% (inactive)
- inhibition ([8]; measured here: inhibition with BGB combination, at 0.05 µM): -6.88%
- inhibition ([8]; measured here: inhibition with cisplatin combination, at 0.05 µM): -8.03%
- inhibition ([9]; at 0.5 µM): -16.7% (inactive)
- inhibition [9, 21]: -19.3%
- inhibition [9, 22]: -26.8%
- inhibition ([10]; at 0.5 µM): -14.5% (inactive)
- inhibition ([10]; measured here: BGB combination, at 0.5 µM): -12.5%
- inhibition ([10]; measured here: BGB combination, at 5 µM): -5.62%
- inhibition ([10]; measured here: cisplatin combination, at 0.5 µM): -16%
- inhibition ([10]; measured here: cisplatin combination, at 5 µM): -15.6%
- inhibition ([11]; BGB combination, concentration series, at 5 µM): -1.33%
- inhibition ([11]; at 0.5 µM): -15.6% (inactive)
- inhibition ([11]; cisplatin combination, concentration series, at 5 µM): -23%
- inhibition ([12]; at 0.5 µM): -6.45% (inactive)
- inhibition ([12]; measured here: combo with BGB IC20, at 0.5 µM): -2.47%
- inhibition ([12]; measured here: combo with cisplatin IC20, at 0.5 µM): -6.44%
- inhibition ([13]; at 0.5 µM): -3.8% (inactive)
- inhibition ([13]; cisplatin combination, at 0.5 µM): 2.29%
- inhibition ([13]; cisplatin combination, at 5 µM): -12.8%
- inhibition ([13]; measured here: BGB IC40 combination 0.05 uM, at 0.05 µM): -21.5%
- inhibition ([13]; single agent, at 5 µM): -15.7%
- inhibition ([14]; at 0.5 µM): -17.3% (inactive)
- inhibition ([14]; cisplatin combo, at 5 µM): 5.67%
- inhibition ([14]; measured here: BGB IC40 combination, at 0.05 µM): -4.66%
- inhibition [14, 21]: -18.6%
- inhibition ([14]; single agent, at 5 µM): -40.3%
- inhibition ([15]; at 0.5 µM): -42.1% (inactive)
- inhibition [15, 19]: -36.5%
- inhibition [15, 20]: -44.9%
- inhibition ([15]; single agent, at 0.05 µM): -55%
- inhibition ([15]; single agent, at 5 µM): -25.3%

Compound: O=C(CCCN1CCC2(CC1)C(=O)N(CCc1ccc(N=C=S)cc1)CN2c1ccccc1)c1ccc(F)cc1
- period change [16]: 0.03 h (inactive)

Compound: C[C@]12CC[C@H]3[C@@H](CCC4C[C@H](O)CC[C@@]43C)[C@@H]1CC[C@@H]2O (some centres not stated)
- period change [16]: 0.065 h (inactive)

Compound: CC[C@@H]1/C=C/C=C/C[C@H](C)[C@@H](O)[C@](C)(O)C(=O)[C@H](C)[C@@H](O)[C@H](C)C(=O)[C@H](C)[C@@H](O)[C@H](C)/C=C/C(=O)O[C@H]2[C@@H](C)[C@@H](CC1)O[C@@]1(CC[C@@H](C)[C@@H](CC(C)O)O1)[C@@H]2C (some centres not stated)
- period change [16]: -1.77 h (inactive)

Compound: CN1CCC(N(C)CCC2CCOCC2)CC1
- z-score [17]: 0.38 (inactive)

Source: PubChem BioAssay
